This is a sample that favours compounds with a hit; in the whole collection about 8.7% have one here.
JMJD2A Tudor inh = qHTS Assay for Inhibitors of JMJD2A-Tudor Domain; 390,000 compounds, 4.4% hits; AlphaScreen JMJD2A-Tudor / H3K4me3 peptide binding; Potency, µM (series often up to 114 µM), without a hit: at the highest dose activity change, negative = inhibition, hits mostly inhibitors; Lysine-specific demethylase 4A (Homo sapiens), O75164; note: % is set by controls: 0 for no effect and ±100 for the full control effect; nearly all actives have a fitted effect of over 50% in size
12-LOX inh = Primary qHTS assay for inhibitors of human arachidonate 12S-lipoxygenase (ALOX12): Round 2. Polyunsaturated fatty acid lipoxygenase ALOX12 (Homo sapiens), P18054. purified 12hLO, xylenol orange hydroperoxide absorbance. Potency, µM (top dose mostly 108 µM), for inactives: at the highest dose activity change, negative = inhibition, most hits filed as inhibitors. 580,000 compounds, 1.1% hits; note: % is set by controls: 0 for no effect and ±100 for the full control effect
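Purified human 12hLO (150 nM final) in 25 mM Hepes, 0.01% Triton X-100, pH 7.0 was preincubated 15 min at room temperature with compound. Then 40 uM arachidonic acid was added, 30 min. Hydroperoxide was read by Fe-XO absorbance ratio 573/405 nm.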
HP1b binding inh = HTS for Inhibitors of HP1-beta Chromodomain Interactions with Methylated Histone Tails. Chromobox protein homolog 1 (Homo sapiens), P83916. AlphaScreen HP1-beta / biotin-H3K9me3 peptide binding. Potency, µM (top dose mostly 114 µM), for inactives: at the top dose activity change, negative = inhibition, actives largely listed as inhibitors. 390,000 compounds, 0.56% hits; note: nearly all actives have a fitted effect of over 70% in size
Target sequence (P83916 whole entry, looked up): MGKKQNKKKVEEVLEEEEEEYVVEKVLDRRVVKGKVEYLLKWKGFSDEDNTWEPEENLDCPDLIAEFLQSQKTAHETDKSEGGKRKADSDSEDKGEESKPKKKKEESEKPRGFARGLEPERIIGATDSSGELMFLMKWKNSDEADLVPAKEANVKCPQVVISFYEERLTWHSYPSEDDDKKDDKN
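Compound inhibition of the preformed complex between 50 nM HP1-beta and 50 nM biotinylated H3K9me3 peptide was read by AlphaScreen. Buffer was PBS pH 7.4 with 0.01% Tween-20. Incubations ran 30 min at room temperature, with 10 ug/mL donor/acceptor beads.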
G9a inh = qHTS Assay for Inhibitors of Histone Lysine Methyltransferase G9a. Histone-lysine N-methyltransferase EHMT2 (Homo sapiens), Q96KQ7. G9a H3K9 monomethylation, AlphaScreen, 2 h. Potency, µM (highest dose often 102 µM), for inactives: top-dose activity, negative = inhibition, most hits filed as inhibitors. 350,000 compounds, 8.8% hits; note: % is set by controls: 0 for no effect and ±100 for the full control effect; nearly all actives have a fitted effect of over 75% in size
Target sequence (Q96KQ7 913-1193 limits assumed): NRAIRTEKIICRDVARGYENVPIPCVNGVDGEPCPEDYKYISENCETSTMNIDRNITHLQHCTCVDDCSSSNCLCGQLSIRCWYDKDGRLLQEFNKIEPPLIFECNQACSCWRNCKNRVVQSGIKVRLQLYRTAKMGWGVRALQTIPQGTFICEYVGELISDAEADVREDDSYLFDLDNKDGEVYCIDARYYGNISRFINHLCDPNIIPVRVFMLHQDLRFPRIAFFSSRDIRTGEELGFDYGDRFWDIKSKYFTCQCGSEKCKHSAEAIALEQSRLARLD
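G9a (20 nM) was preincubated 15 min with compound, then reacted 2 h at room temperature with 500 nM biotin-H3K9 peptide and 20 µM SAM. Monomethyl-H3K9 detected by AlphaScreen using anti-H3K9me1 antibody.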
Sfp inh = qHTS Assay for Inhibitors of Bacillus subtilis Sfp phosphopantetheinyl transferase (PPTase). 4'-phosphopantetheinyl transferase ffp (Bacillus subtilis), Q9F4F7. Biochemical Sfp PPTase activity, qHTS. Potency, µM, for the others: largest response in the series, negative = inhibition, hits mostly inhibitors. 310,000 compounds, 3.5% hits;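 note: the enzyme is Sfp with the accession as filed and its product quenches rhodamine fluorescence; 0% = enzyme reaction without inhibitor and -100% = no enzyme wells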
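Buffer: 50 mM Hepes-Na pH 7.6, 10 mM MgCl2, 0.01% Nonidet P-40, 0.01% BSA. Enzyme 15 nM, pre-exposed to compound 15 min; substrates then added and fluorescence change tracked over 30 min.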
BAZ2B inh = qHTS Assay for Inhibitors of BAZ2B; Potency, µM (titrated, usually from 114 µM), for inactives: at the top dose activity change, negative = inhibition, most hits filed as inhibitors; AlphaScreen BAZ2B-H3K14Ac peptide displacement; 360,000 compounds, 4.4% hits; AID 504333, 2011; Bromodomain adjacent to zinc finger domain protein 2B (Homo sapiens), Q9UIF8; note: % is set by controls: 0 for no effect and ±100 for the full control effect; nearly all actives have a fitted effect of over 60% in size
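BAZ2B (50 nM) with biotin-H3(5-23)K14Ac peptide (50 nM) in PBS pH 7.4, 0.01% Tween-20, preformed 30 min, then compound 30 min at room temperature; top concentration 110uM. AlphaScreen streptavidin donor/nickel chelate acceptor beads (10 ug/mL final), 20 min dark, signal read.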
Numbers without * were called inactive; ? = inconclusive; / = no result shown; [ ] = another dose, or the depositor's remark. Calls come from the whole dose curve; as a rule, active = well fitted curve in the direction sought with a large enough effect; inconclusive = small, poorly fitted or top-dose-only effect, or another doubt; inactive = no such curve, though single readings can be large; an effect the other way counts as inactive or inconclusive. Potency is the fitted concentration of half-maximal effect.

SMILES	JMJD2A Tudor inh	12-LOX inh	HP1b binding inh	G9a inh	Sfp inh	BAZ2B inh
Cc1cc(NC(=O)CCOc2ccc(F)cc2)no1	-1%	0%	36%	56µM*	-5%	-9%
N#Cc1cc2c(nc1SCc1ccccc1)CCCC2	-13%	-9%	13%	-18%	6%	9%
Cc1nc(Nc2ccc(Cl)cc2)c2oc3ccccc3c2n1	?	-16%	-6%[57 µM]	2%[0.501 µM]	-10%	-28%
Cn1nc(C(=O)OCCOc2ccccc2Cl)c2ccccc2c1=O	/	-6%	/	/	/	/
CC(C)Nc1ccc2nnc(-c3ccc(F)cn3)n2n1	/	-1%[176 µM]	/	/	/	/
Cn1nnc(NC(=S)NC(=O)c2ccc(-c3ccc(Br)cc3)o2)n1	-4%	-1%	-7%	?	-15%	-13%
CC(NS(=O)(=O)c1ccccc1)C1COc2ccccc2O1 (stereo unspecified)	8%	?	39%	6%[59 µM]	13%	-3%
Cc1ccc2nc(C)cc(N/N=C/c3ccccc3O)c2c1	-35%	-12%	8%	16%	6%	-34%
Cc1ccc(/C=C2/NC(=O)N(c3ccccc3)C2=O)o1	-31%	-18%	10%	36%[0.501 µM]	25µM*	56µM*
CSCCC(NS(=O)(=O)c1ccc2c(c1)oc(=O)n2C)C(=O)Nc1cc(C)cc(C)c1 (stereo unspecified)	/	-21%	/	/	/	/
CCOc1ccc(-n2ccn3c(SCC(=O)c4ccc(OC)c(OC)c4)nnc3c2=O)cc1	/	42%	/	/	/	/
COCCN1C(=O)c2ccccc2C(C(=O)Nc2nc3ccccc3s2)C12CCCCC2 (stereo unspecified)	/	-16%	/	/	/	/
CCN(CC)c1nc2ccccc2nc1C(=O)Nc1ccc(OC)c(OC)c1	/	2%	/	/	/	/
CC1=C(C(=O)Nc2ccccc2)C(c2ccncc2)C(C#N)=C(SCC(=O)Nc2ccccc2)N1 (stereo unspecified)	-24%	?	41%	28µM*	0%	-4%
CN1CCN(c2ccc(NC(=O)c3ccc(-c4ccc(Cl)cc4)o3)cc2)CC1	?	0%	-18%	/	-23%	8.9µM*
CCOC(=O)C1CCCN(C(=S)Nc2ccc(Nc3ccccc3)cc2)C1 (stereo unspecified)	56µM*	?	?	25µM*	45µM*	35µM*
O=C(Nc1ccc(Cl)cc1Cl)c1cccc(N2C(=O)C=CC2=O)c1	3.2µM*	?	?	?	16%	4%
O=C1C2=C(Nc3ccccc3SC2c2ccc(Cl)c(Cl)c2)c2ccccc21 (stereo unspecified)	8.9µM*	-12%	?	13µM*	/	/
Cc1ccc(NC(=O)CS(=O)CC(=O)NCCCN(C)c2ccccc2)cc1 (stereo unspecified)	-10%	3%	10%	40µM*	-18%	9%
COc1ccc(OC)c(NC(=O)Cn2ccc3cc(Cl)ccc32)c1	/	-2%	/	/	/	/
COc1ccc(CCNC(=O)c2csc(NC(C)C)n2)cc1	/	20%	/	/	/	/
CCOC(=O)CSc1nnc(-c2ccco2)n1-c1ccc(C)cc1	-9%[57.1 µM]	0%	39%	-10%[12.7 µM]	-6%	-11%
Cc1cc(C(=O)Nc2ccc(N3CCCC3)c(Cl)c2)ccc1[N+](=O)[O-]	25µM*	-26%	?	-7%[59 µM]	20%	28µM*
COc1c([N+](=O)[O-])c(=O)n(-c2ccccc2)c2ccccc12	-16%	?	26%	?	18µM*	-25%
C/C(=N\NC(N)=S)C1C2C3CC4C5CC(C42)C1C53 (stereo unspecified)	-10%	18µM*	26%	40µM*	9%	-38%
SMILES	JMJD2A Tudor inh	12-LOX inh	HP1b binding inh	G9a inh	Sfp inh	BAZ2B inh
S=c1[nH]nc(-c2cc(-c3ccsc3)n[nH]2)n1-c1cccc2ccccc12	?	?	1%	8.9µM*	-15%	?
O=[N+]([O-])c1cccnc1Oc1ccc(F)cc1	-14%	0%	-26%	-27%	13%	-25%
CCC(=O)NC(NC(=S)Nc1ccccc1Br)C(Cl)(Cl)Cl (stereo unspecified)	-6%	-5%	25%	-8%[59 µM]	7%	1%
Cn1cccc1C(=O)NCC1COc2ccccc2O1 (stereo unspecified)	-31%	?	-8%	50µM*	/	-31%
CCOC(=O)c1ccc2[nH]c3c(c2c1)CCCC3	-54%	10%	?	35µM*	1%	32µM*
COCCNC(=O)/C(C#N)=C\c1ccc(CNC(=O)C(=O)Nc2ccc(C)c(C)c2)o1	-9%	-21%	36%	-8%	-1%	-17%
CCC(=O)NC(=S)Nc1ccc(N2CCOCC2)cc1	-6%	0%	28%	-44%	6%	?
O=C(O)CCN1CCc2ccccc2C1c1cccs1 (stereo unspecified)	3%	-9%	36%	50µM*	-8%	-38%
C=CCOc1ccc(/C=C2\SC(=Nc3cccnc3)NC2=O)cc1	-17%	0%	28%	/	11%	-28%
Cc1ccc2nc(N3C(=O)C(O)=C(C(=O)c4cc5ccccc5o4)C3c3cccs3)sc2c1 (stereo unspecified)	?	/	-12%	20%[59 µM]	40µM*	-6%
COc1cc(OC)c(OC)cc1CN1CCN(c2ccccc2OC)CC1	3.2µM*	?	?	?	-17%	?
CCC(C)S(=O)(=O)c1oc(-c2cccs2)nc1S(=O)(=O)c1ccccc1 (stereo unspecified)	-20%	7%	47%	18µM*	/	-8%
CC1=NN(c2ccccc2)C(=O)/C1=C/c1c(O)n(-c2ccc(F)c(Cl)c2)[nH]c1=O	50µM*	/	?	?	?	35µM*
COc1cc(C(=O)NCCCNc2nc3cc(C)c(C)cc3cc2C#N)cc(OC)c1OC	1%	-12%	62%	13%[59 µM]	79µM*	5%
CCCC(=O)Nc1ccc(OCC)c2ncccc12	/	-26%	/	/	/	/
COc1ccc(NC(=O)Nc2sc(NS(=O)(=O)c3ccccc3)nc2C)cc1	-24%	22µM*	-18%	50µM*	45µM*	-34%
COc1ccc(Nc2sc(C(=O)c3ccc(Cl)cc3)c(N)c2C(=O)Nc2ccccc2OC)cc1	?	?	-18%	?	-9%	?
CC(C)CCN1C(=O)N(CCCc2ccncc2)C(=O)C12CCN(Cc1ccc(F)cc1)CC2	/	61%	/	/	/	/
CCCC[N+](C)(C)CCC(=O)NC(C)(C)CS(=O)(=O)[O-]	56µM*	12%	?	?	-4%	50µM*

Screens (PubChem)
